Data from PubChem BioAssay (NCI).
Values joined by “and” are separate entries in the source; they are usually repeats but may differ in a detail not shown here. Equal entries are not always repeated. The panel holds about 83,000 compounds, 20% with a hit somewhere; the sample as a whole holds those more often.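 The endpoint reported here, percent growth, reads 100 for growth as untreated, 0 for no net growth and -100 for all cells dead.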 Active and inactive are the calls of the source. Rule for the calls: active = growth percent below 10; inactive = the rest.

Tests used:
Assay in all cases: NCI-60 one-dose screen, 48 h (100 = growth as untreated, 0 = no growth, -100 = all killed)
HCT-15 colon = conditions: 10 µM
HT29 colon = conditions: 10 µM
SNB-75 CNS = conditions: 10 µM
SNB-19 CNS = conditions: 10 µM
U251 CNS = conditions: 10 µM
PC-3 prostate = conditions: 10 µM
LOX IMVI melanoma = conditions: 10 µM
SK-MEL-28 melanoma = conditions: 10 µM
SK-MEL-5 melanoma = conditions: 10 µM
UACC-62 melanoma = conditions: 10 µM unless noted

Question: For COc1cc(/C=C\[N+](=O)[O-])ccc1O, which growth (HCT-15 colon) is on record?
Answer: -12% (active) and 75.9% (inactive)

Question: And the growth (HT29 colon)?
Answer: 32.3% (inactive) and 90.3% (inactive)

Question: What about the growth (SNB-75 CNS) of the same compound?
Answer: 93.6% (inactive) and 96.7% (inactive)

Question: What about the growth (SNB-19 CNS) of the same compound?
Answer: 82.6% (inactive) and 81.2% (inactive)

Question: What about the growth (U251 CNS) of the same compound?
Answer: 50.1% (inactive) and 64.1% (inactive)

Question: And the growth (PC-3 prostate)?
Answer: 97.6% (inactive) and 90.3% (inactive)

Question: And the growth (LOX IMVI melanoma)?
Answer: -66.1% (active) and 46.7% (inactive)

Question: What about the growth (SK-MEL-28 melanoma) of the same compound?
Answer: 55.8% (inactive) and 97.3% (inactive)

Question: COc1cc([N+](=O)[O-])c2ncccc2c1[N+](=O)[O-] was tested. Which growth (HCT-15 colon) did it give?
Answer: 68.9% (inactive)

Question: And the growth (SNB-75 CNS)?
Answer: 61.3% (inactive)

Question: And the growth (SNB-19 CNS)?
Answer: 96% (inactive)

Question: And the growth (U251 CNS)?
Answer: 41.9% (inactive)

Question: What about the growth (PC-3 prostate) of the same compound?
Answer: 66.4% (inactive)

Question: What about the growth (SK-MEL-5 melanoma) of the same compound?
Answer: 95.6% (inactive)

Question: And the growth (UACC-62 melanoma)?
Answer: 74% (inactive)

Question: And the growth (LOX IMVI melanoma)?
Answer: 12.2% (inactive)

Question: What about the growth (SK-MEL-28 melanoma) of the same compound?
Answer: 90.9% (inactive)

Question: For O=C1C=Cc2ccccc2C1=O, which growth (HCT-15 colon) is on record?
Answer: 46.9% (inactive)

Question: And the growth (HT29 colon)?
Answer: 112% (inactive)

Question: And the growth (SNB-19 CNS)?
Answer: 72.7% (inactive)

Question: And the growth (U251 CNS)?
Answer: 74.2% (inactive)

Question: What about the growth (PC-3 prostate) of the same compound?
Answer: 72.9% (inactive)

Question: And the growth (SK-MEL-5 melanoma)?
Answer: 31.3% (inactive)

Question: And the growth (LOX IMVI melanoma)?
Answer: 90% (inactive)

Question: What about the growth (SK-MEL-28 melanoma) of the same compound?
Answer: 53.2% (inactive)

Question: Which results are given for [Cl][Sn]([c]1ccccc1)([c]1ccccc1)[c]1ccccc1?
Answer: growth (HCT-15 colon): -87% (active); growth (HT29 colon): -81.4% (active); growth (SNB-75 CNS): -98.6% (active); growth (SNB-19 CNS): -76.5% (active); growth (U251 CNS): -98.6% (active); growth (PC-3 prostate): -72.9% (active); growth (LOX IMVI melanoma): -76.1% (active); growth (SK-MEL-28 melanoma): -85% (active)
